In the library only some 4.2% were active in any assay of this set; here they are far more common.
USP28 inh – blocks human USP28 ubiquitin-rhodamine cleavage | inhibition, % at 25 µM | Q96RU2 | purified USP28, Ub-rhodamine cleavage fluorescence, 30 min | actives 3% (n = 47,000)
UCHL1 block – blocks human UCHL1 ubiquitin-rhodamine cleavage. P09936. inhibition, % at 20 µM. actives 0.2% (n = 47,000). purified UCHL1, Ub-rhodamine cleavage fluorescence. AID 1645859
Target sequence (P09936 whole entry, looked up): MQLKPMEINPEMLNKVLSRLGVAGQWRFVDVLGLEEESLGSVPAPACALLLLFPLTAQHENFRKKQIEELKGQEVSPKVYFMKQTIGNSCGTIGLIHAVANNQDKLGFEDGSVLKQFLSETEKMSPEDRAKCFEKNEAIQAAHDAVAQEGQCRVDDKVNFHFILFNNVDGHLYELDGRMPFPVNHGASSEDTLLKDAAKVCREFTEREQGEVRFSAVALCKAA
USP7 inh – blocks human USP7 ubiquitin-rhodamine cleavage. purified USP7, Ub-rhodamine cleavage fluorescence. inhibition, % at 20 µM. actives 0.3% (n = 47,000)
USP10 inh – inhibitors of human USP10 deubiquitinase | actives 1.1% (n = 47,000) | Q14694 | inhibition, % at 20 µM | AID 1645856 | purified USP10, Ub-rhodamine fluorescence, 60 min
OTUD3 block – inhibitors of human OTUD3 deubiquitinase. purified OTUD3, Ub-rhodamine fluorescence, 2 h. inhibition, % at 25 µM. actives 0.7% (n = 47,000). AID 1645858
Starred values were filed as active, the others as inactive; . = not tested or not shown. No stated cut-off is given here; in the data, active means inhibition above about 30%; inactive means the rest.

SMILES	USP28 inh	UCHL1 block	USP7 inh	USP10 inh	OTUD3 block
C=C1CCC[C@]2(C)C[C@H]3OC(=O)C(CN4CCCCC4C)[C@H]3CC12 (stereo not given in full)	-9	-3	-2	-1	0
Cc1ccnc(NC(=O)c2ccn(COc3ccccc3Cl)n2)c1	16	2	3	3	-1
COc1cc(-n2c(=O)c3ccccc3n(CC(=O)NCC3CCCO3)c2=O)cc(OC)c1OC (stereo not given)	3	-2	1	-3	2
Cc1ccc2nc(CCc3ccc(NS(=O)(=O)c4cc(F)ccc4F)cc3)[nH]c2c1	25	1	1	5	0
Cc1sc(NC(=O)/C=C/c2ccco2)nc1-c1ccccc1	54*	7	9	4	3
COc1cccc(C(=O)Nc2nc(-c3nnn(-c4ccc(C)c(F)c4)c3C)ns2)c1	64*	7	16	48*	29
C[C@@H](NC(=O)c1ccc2c(c1)OCCO2)c1nc2cc(-c3ccccc3F)ncn2n1	47*	2	7	5	43*
O=C(CCc1nnc2ccc(N3CCCC3)nn12)NCc1ccc2c(c1)OCO2	14	0	0	-1	16
COc1ccc(NS(=O)(=O)c2cc(NC(=O)CCC(=O)c3ccc(F)cc3)ccc2C)cc1	2	-1	0	9	-5
CCn1c(=O)c(CCC(=O)NCc2ccc(OC)cc2)c(C)c2c(C)nn(-c3ccccc3C)c21	56*	7	6	5	24
O=S(=O)(Nc1ccc(Oc2ncnc3cc(Cl)ccc23)nc1)c1ccc(S(=O)(=O)c2ccccc2)s1	-32	3	16	45*	-11
Cc1cc(C)cc(NC(=O)c2cccc(S(=O)(=O)N3CCOCC3)c2)c1	1	-2	1	2	-1
O=C(Nc1ccc2c(c1)OCCO2)Nc1nnc(CC(=O)N2CCCCC2)s1	56*	4	6	4	6
CCc1nnc(-c2ccc3ccn(CC(=O)N4CCN(c5ccccn5)CC4)c3c2)o1	31*	17	-12	33*	83*
Cc1cc(NC(=O)C2CCCN(S(=O)(=O)N3CCOCC3)C2)no1 (stereo not given)	-3	0	3	-4	-9
O=C(CCCn1c(=O)c2ccccc2n(Cc2ccccc2)c1=O)NCc1ccco1	4	1	-4	7	7
CC(C)(NC(=O)Cc1ccccc1)c1nc2c(c(C(N)=O)n1)OCO2	11	1	.	0	11
COc1ccc(NC(=O)c2nnn(-c3ccccc3F)c2C)cc1OC	74*	0	-2	1	-10
COc1ccc2c(CNCCC3=CCCCC3)c(C(=O)O)n(Cc3ccc(F)cc3)c2c1	27	4	-112	10	7
CCc1ccc(NC(=O)Cn2cc(-c3ccccc3)c3ncn(CC)c(=O)c32)cc1	-15	-6	-5	-9	-7
COc1cccc(CNc2cc(C(C)C)nc3nc(-c4cccnc4)nn23)c1	14	2	2	1	8
O=C(CCCC(=O)N(c1ccc2c(c1)OCCO2)C(C(=O)NC1CCCCC1)c1ccc(F)cc1)Nc1ccccn1 (stereo not given)	21	3	3	40*	25
CC(=O)N1CCC2(CCN(C(=O)c3ccc(C(F)(F)F)cc3)CC2)C1	3	2	3	0	10
Cc1ccc(Cn2c(C(=O)O)c(CNCc3cccc(Cl)c3)c3ccc(C)cc32)cc1	33*	11	-24	25	12
O=c1c(NCc2ccccc2Cl)nccn1Cc1ccc(F)cc1	30*	8	-8	9	26
SMILES	USP28 inh	UCHL1 block	USP7 inh	USP10 inh	OTUD3 block
Cc1ncccc1C(=O)N1CCCCC1c1ccn2ccnc2n1 (stereo not given)	-11	-5	0	-6	-6
CC(C)(NC(=O)C1CCCCC1)c1nc2c(c(C(N)=O)n1)OCCO2	0	-1	81*	0	4
CC1=CN2C(=N)/C(=C/c3cn(Cc4ccc(Cl)cc4)c4ccccc34)C(=O)N=C2S1	-274	-38	-137	-9	-189
COc1ccc2c(CCN=C(NC(C)=O)Nc3nc(C)cc(C)n3)c[nH]c2c1	.	2	34*	-1	2
COCCN1C[C@H]2CCN(C(=O)c3ccccn3)CC[C@H]2S1(=O)=O	-1	2	0	1	10
C[C@@H]1OC(O[C@@H]2C[C@H](c3ccc4c(c3O)C(=O)C3=C(C4=O)[C@@]4(OC5CC[C@H](O)[C@H](C)O5)C(=O)C[C@](C)(O)C[C@@]4(O)C=C3)O[C@H](C)C2O)CC[C@@H]1O[C@H]1C[C@@H](O)[C@H](O)[C@@H](C)O1 (stereo not given in full)	-200	-142	-120	-8	-85
Cc1ccc(C2=Nc3ccccc3N(CC(=O)Nc3cccc(C)c3C)C(=O)C2)cc1C	32*	2	12	12	31*
CO/C=C/C(=O)c1cc2cnc3c(=N)cc(NC(C)=O)c([nH]1)c23	43*	10	-29	-7	12
NC(=O)c1nc(C2CCCCC2)nc2c1[nH]c(=O)n2-c1cccc(Cl)c1	-16	-3	1	5	-6
O=C(COc1ccc(S(=O)(=O)N2CCOCC2)cc1)N1CCC(Cc2ccccc2)CC1	57*	6	8	2	4
COc1cc(NC(=O)Cn2c(=O)n(-c3ccc(CC(=O)NC4CCCC4)cc3)c(=O)c3ccccc32)cc(OC)c1	44*	-1	17	24	43*
Cc1ccc(C)c(NC(=O)Cn2ccc3ccn(C)c3c2=O)c1	0	-2	-1	0	0
O=C(Nc1ccccc1F)c1cc(-c2cccnc2)n[nH]1	.	1	5	5	13
Cc1snc(SCc2nc(COc3ccc(Cl)cc3Cl)n[nH]2)c1C#N	40*	7	-35	19	26
N=C1C(c2nc3ccccc3s2)=C(O)CN1Cc1ccc(F)cc1	-19	-3	3	9	-1
COc1cc(-c2ccccc2)c(O)c(O)c1-c1ccccc1	96*	36*	61*	67*	91*
COc1ccc(C2[C@@H]3CCCC[C@]3(O)CCN2C(=O)/C=C/c2ccc3c(c2)OCO3)cc1 (stereo not given in full)	-4	0	1	-1	-4
CCn1ccc2c(cc(C(=O)Nc3cccc(C)c3C)n2C)c1=O	31*	-1	1	0	-4
O=C(Nc1cccc(-c2nc(-c3ccc(=O)[nH]c3)no2)c1)c1ccco1	-24	1	-4	-9	-22
Cc1nnc(-c2ccc3ccn(CC(=O)N4CCN(c5ccccn5)CC4)c3c2)o1	0	-1	0	-3	0
CCc1cc(=O)n(CC(=O)Nc2cc(C)ccc2OC)c(N2CCOCC2)n1	27	3	3	2	37*
CC(=O)Nc1ccc(SCC(=O)c2cc(C)n(CC3COc4ccccc4O3)c2C)cc1 (stereo not given)	-19	-3	0	-10	-18
COc1ccc(-c2noc(NCCc3ccccc3)n2)cc1	15	3	-9	5	14
CCN1CCN(c2ncc3c(=O)n(Cc4cccnc4)ccc3n2)CC1	-9	-4	1	0	-2
COc1cc2c(C#N)c(N3CCCC3)nc3c2c(n1)NC(C)(c1ccc(-c2ccccc2)cc1)N3 (stereo not given)	1	17	35*	-7	-47
